Shown are actives, neighbours in structure and some others; about 1.7% of the full set was active somewhere.
MOR-DOR ag = agonists of human mu-delta opioid receptor heterodimerization. 340,000 compounds, 0.3% hits. activation, % at 9.3 µM. AID 504326. cells, OPRM1-OPRD1 heterodimerization, luminescence
MOR-DOR inv ag = inverse agonists of human mu-delta opioid receptor heterodimerization | 340,000 compounds, 0.21% hits | cell-based MOR-DOR heterodimer luminescence, inverse agonism | inhibition, % at 9.3 µM | P35372+P41143 | AID 504357; in the data active means inhibition above about 22%, passing the limit was not always enough
HTR5A ag = counter-screen for OPRM1-OPRD1 agonists: human HTR5A agonism. HTR5A agonist assay, luminescence, cell-based. activation, % at 9.3 µM. 340,000 compounds, 0.61% hits. AID 504692; in the data active means activation mostly above about 9.5%, no sharp cut-off; inactive means mostly below about 7.6%
Target sequence (P47898 whole entry, looked up): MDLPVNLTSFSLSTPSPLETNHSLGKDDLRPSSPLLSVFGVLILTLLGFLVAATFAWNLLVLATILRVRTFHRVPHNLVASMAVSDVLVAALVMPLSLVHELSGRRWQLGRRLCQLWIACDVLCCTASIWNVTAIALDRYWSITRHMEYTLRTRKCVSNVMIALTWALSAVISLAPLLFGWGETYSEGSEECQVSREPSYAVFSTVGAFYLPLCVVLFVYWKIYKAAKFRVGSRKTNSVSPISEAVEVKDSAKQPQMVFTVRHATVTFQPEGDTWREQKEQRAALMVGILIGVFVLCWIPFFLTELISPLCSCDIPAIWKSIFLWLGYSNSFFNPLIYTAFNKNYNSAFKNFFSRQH
V-ATPase pH = yeast V-ATPase proton transport regulation by pHLuorin. AID 504577. 350,000 compounds, 0.37% hits. S. cerevisiae, pHLuorin cytosolic pH fluorescence. response, % at 10 µM; in the data active means response mostly above about 7.3%, no sharp cut-off; inactive means mostly below about 5.4%; further: actives read high
HTR5A inv ctr = inverse agonist of human HTR5A in OPRM1-OPRD1 counter-screen; HTR5A cell line, luminescence, inverse agonism; inhibition, % at 9.3 µM; AID 504634; 340,000 compounds, 0.083% hits; in the data active means inhibition mostly above about 23%, no sharp cut-off; inactive means mostly below about 18%
beta cell repl = inducers of beta-cell replication in MIN6 cells. 330,000 compounds, 0.29% hits. proliferation, % at 10 µM. MIN6 cells proliferation, ATPlite luminescence, 48 h; cells starved in 0.2% serum; 100% = growth in 10% serum. AID 2380;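 active means compounds whose signal lies at least 3.5 SD above the mean of all wells on their plate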
MOR-DOR ag conf = OPRM1-OPRD1 heterodimer agonism, confirmation; AID 504904; shares compounds with MOR-DOR ag; 830 compounds, 45% hits; cells, MOR-DOR heterodimerization, luminescence complementation; activation, % at 9.3 µM
HTR5A ag ctr2 = activates human HTR5A in OPRM1-OPRD1 agonist counter-screen | activation, % at 9.3 µM | AID 504905 | 830 compounds, 8% hits | shares compounds with MOR-DOR ag | HTR5A agonist counterscreen, cell luminescence; in the data active means activation above about 17%
Numbers stand for hits; – = inactive; · = not tested or not shown. Unless noted, no stated cut-off is given here; in the data, active means activation above about 18%; inactive means the rest.

SMILES	MOR-DOR ag	MOR-DOR inv ag	HTR5A ag	V-ATPase pH	HTR5A inv ctr	beta cell repl	MOR-DOR ag conf	HTR5A ag ctr2
CC(C)c1ccc(NC(=O)C2C3C=CC4(O3)C2C(=O)N(CCCN2CCCCC2)C4C(=O)NC2CCCCC2)cc1 (stereo not drawn)	26.3	–	–	–	–	–	–	–
CC(C)c1ccc(NC(=O)C2=CC=CN3CCS(=O)(=O)N=C23)cc1	–	–	–	–	–	–	·	·
O=C(OCC(=O)N1CCCc2ccccc21)c1cccc(C(F)(F)F)c1	–	–	–	–	–	–	·	·
Cc1cccc(NC(=S)NCC(c2ccccc2)N(C)C)c1 (stereo not drawn)	348	–	–	–	–	–	–	–
COc1ccc(N(CC(=O)Nc2cccnc2)S(=O)(=O)c2ccc(C)cc2)cc1Cl	–	–	–	–	–	–	·	·
O=C(Nc1cccnc1)c1sc(Nc2ccccc2F)nc1-c1ccccc1	20.7	–	–	–	–	–	–	–
COC(=O)c1cccc(N/C=C(\[N+](=O)[O-])S(=O)(=O)c2ccccc2)c1	–	–	–	–	–	–	·	·
CCCc1nc2c(=O)n(C)c(=O)nc-2n(C)n1	28	–	9.4	–	–	·	337	–
Cn1c(SCC(=O)c2ccc3c(c2)NC(=O)CO3)nc2ccccc21	38	–	–	–	–	–	25	–
Cc1ccc(S(=O)(=O)N2[C@@H](c3ccc(C(C)(C)C)cc3)C(C(=O)O)=CC[C@H]2c2cccs2)cc1	26	–	–	–	–	–	24	–
COc1ccc(CC(=O)NCC2CCCN(Cc3cc(OC)cc(OC)c3)C2)cc1 (stereo not drawn)	–	–	–	–	–	–	·	·
COc1cc(C(=O)Nc2nc3ccc(S(C)(=O)=O)cc3s2)cc(OC)c1C	37	–	–	–	–	–	–	–
Cc1ccc(NC(=O)Cn2c(=S)[nH]c3ccccc32)cc1	·	·	·	–	·	–	·	·
N#Cc1ccc(C(=O)OCC(=O)Nc2ccc(S(N)(=O)=O)cc2)cc1	–	–	–	–	–	–	·	·
Cc1cc(/C=C2\SC(=S)N(C)C2=O)c(C)n1-c1cccc(O)c1	30	–	–	–	–	–	–	–
Cc1ccc(-n2cc(CNCCCn3ccnc3C)c(-c3ccc(F)cc3)n2)cc1	–	–	–	–	–	–	·	·
Cc1ccccc1-c1cc(C(=O)NCc2cccc(C(F)(F)F)c2)nn1CC1CC(c2cccc([N+](=O)[O-])c2)=NO1 (stereo not drawn)	–	–	–	–	–	–	·	·
COc1cccc(C(C(=O)NC2CCCC2)N(C(=O)c2ccco2)c2ccccc2)c1OC (stereo not drawn)	–	–	–	–	–	–	·	·
O=C1C=C(N2CCCCCC2)C2(CCCCC2)O1	–	–	–	–	–	–	·	·
Cc1ccc(-n2cc(CNC(C)Cn3cncn3)c(-c3ccc(F)cc3)n2)cc1 (stereo not drawn)	–	–	–	–	–	–	·	·
CN(C)C(CNC(=O)CCNS(=O)(=O)c1ccccc1C(F)(F)F)c1ccccc1 (stereo not drawn)	25	–	–	–	–	–	29	–
Cc1cc(C)cc(Oc2coc3cc(OC(=O)c4cccnc4)ccc3c2=O)c1	22	–	–	–	–	–	–	–
COc1ccc(-n2c(C)cc(/C=C3/SC(=S)N(C)C3=O)c2C)cc1	–	–	–	–	–	·	·	·
O=C(O/N=C1/CCCc2occc21)c1ccc(F)cc1	–	–	–	–	–	–	·	·
CCN(CC)CCN1C(=O)C2C(C(=O)Nc3ccc(C(C)C)cc3)C3C=CC2(O3)C1C(=O)NC1CCCCC1 (stereo not drawn)	37.5	–	–	–	–	–	–	–
SMILES	MOR-DOR ag	MOR-DOR inv ag	HTR5A ag	V-ATPase pH	HTR5A inv ctr	beta cell repl	MOR-DOR ag conf	HTR5A ag ctr2
CC(=O)Nc1ccc(CN2CCCC(C(=O)c3cccc(C(F)(F)F)c3)C2)cc1 (stereo not drawn)	58.3	–	–	–	–	–	56.1	–
CSc1ccccc1OCc1cc(C(=O)N2CCC[C@H]2C(N)=O)no1	–	–	–	–	–	–	·	·
COc1ccc(C(CNc2nc(-c3cccnc3)nc3ccccc23)N(C)C)cc1 (stereo not drawn)	160	–	–	–	–	–	–	–
Cc1ccc(Cl)cc1NC(=O)CNCC(c1ccccc1)N(C)C (stereo not drawn)	50	–	–	–	–	–	76	–
CCCCCCCCCCOC(=O)Cn1c(COc2ccc(Cl)cc2)[n+](C)c2ccccc21	18	–	–	–	–	–	24	–
Cc1ccc(-n2cccn2)c(CN2CCC(CO)(CCc3ccccc3)CC2)c1	29.1	–	–	–	–	·	–	–
COc1ccc(CN2CCC(n3nccc3NC(=O)CCc3ccccc3)CC2)c(C)c1C	23.2	–	–	–	–	–	–	–
CCCCCCn1c(SCC(=O)Nc2cc(C)on2)nc2ccccc2c1=O	21	–	–	–	–	–	26	17
Cc1ccc(NC(=O)CCCSc2nc3ccccc3[nH]2)cc1	–	–	–	–	–	–	·	·
CCOc1ccc(CCNC(=O)CN2C(=O)NC(CCSC)C2=O)cc1OCC (stereo not drawn)	–	–	–	–	–	–	·	·
Cc1oc(-c2cccc(F)c2)nc1CN(Cc1ccccc1)C[C@@H]1CCC(=O)N1	28.7	–	–	–	–	–	–	–
Cc1ccc(S(=O)(=O)/N=C2/C=C(Sc3ncn[nH]3)C(=O)c3ccccc32)cc1	23	–	–	–	–	·	–	–
O=C1Cc2cc(S(=O)(=O)Nc3ccccc3Cl)cc3c2N1CCC3	–	–	–	–	–	–	·	·
Cc1ccc(C)c(CN2C(=O)c3ccccc3S(=O)c3ccc(C(=O)N4CCN(c5ccccn5)CC4)cc32)c1 (stereo not drawn)	27	–	–	–	–	–	–	–
COc1ccc(S(=O)(=O)N(CC(=O)Nc2cccnc2)c2ccccc2OC)cc1	64.5	–	–	–	–	–	–	–
COc1ccc(-c2csc(N(CCCN(C)C)C(=O)c3cccs3)n2)cc1	26	–	–	–	–	–	43	–
COC(=O)CSc1nnc(-c2sc3cc(OC)ccc3c2Cl)n1C	18.5	–	–	–	–	–	–	–
O=[N+]([O-])c1ccc(N2CCN(CCO)CC2)cc1Sc1nc2ccccc2[nH]1	19	–	–	–	–	–	–	17

High-throughput results as filed in PubChem BioAssay.
